Source: PubChem
CIT2 TOR yeast: modulators of TOR pathway CIT2-GFP in S. cerevisiae | S. cerevisiae CIT2-GFP strain, flow cytometry, 3 h; 100 means same as DMSO wells | GFP response vs DMSO, % at 10 µM | 320,000 compounds, 0.065% hits;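 active means GFP response relative to DMSO above a set limit, near the screen mean plus 3 SD, cut at about 150% in these data; inconclusive means Fewer than 70 cells measured for a yeast strain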;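 further: ratio of well median GFP fluorescence to mean of DMSO wells on the plate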
LAP4-GFP MLPCN: yeast TOR pathway LAP4-GFP modulation. S. cerevisiae LAP4-GFP multiplex, flow cytometry GFP, 3 h; median GFP as percent of DMSO wells. GFP response vs DMSO, % at 10 µM. 320,000 compounds, 0.34% hits. AID 2023;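 active means GFP response vs DMSO above a set limit, about the screen mean plus 3 SD, cut at about 150% in these data; inconclusive means under 70 cell events counted for the yeast strain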
RPL19A-GFP yeast: modulators of TOR pathway RPL19A-GFP in S. cerevisiae; S. cerevisiae RPL19A-GFP strain, flow cytometry, 3 h; stronger effect = lower value; 330,000 compounds, 0.3% hits; percent response vs DMSO, % at 10 µM; AID 2025;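 active means percent response vs DMSO below 50%; inconclusive means fewer than 70 events counted for the yeast strain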;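 further: median channel GFP fluorescence of the barcoded RPL19A-GFP strain; ratio of sample median GFP to plate DMSO average so 100% = DMSO; lower means less RPL19A-GFP as with rapamycin TOR inhibition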
VLA-4 inh: inhibition in a human VLA-4 binding assay. P13612. VLA-4 expressing cells, ligand binding flow cytometry. inhibition, % (about 7 µM as worked out from the volumes in the protocol). 330,000 compounds, 0.2% hits. AID 2557; in the data active means inhibition above about 50%
Target sequence (P13612 whole entry, looked up): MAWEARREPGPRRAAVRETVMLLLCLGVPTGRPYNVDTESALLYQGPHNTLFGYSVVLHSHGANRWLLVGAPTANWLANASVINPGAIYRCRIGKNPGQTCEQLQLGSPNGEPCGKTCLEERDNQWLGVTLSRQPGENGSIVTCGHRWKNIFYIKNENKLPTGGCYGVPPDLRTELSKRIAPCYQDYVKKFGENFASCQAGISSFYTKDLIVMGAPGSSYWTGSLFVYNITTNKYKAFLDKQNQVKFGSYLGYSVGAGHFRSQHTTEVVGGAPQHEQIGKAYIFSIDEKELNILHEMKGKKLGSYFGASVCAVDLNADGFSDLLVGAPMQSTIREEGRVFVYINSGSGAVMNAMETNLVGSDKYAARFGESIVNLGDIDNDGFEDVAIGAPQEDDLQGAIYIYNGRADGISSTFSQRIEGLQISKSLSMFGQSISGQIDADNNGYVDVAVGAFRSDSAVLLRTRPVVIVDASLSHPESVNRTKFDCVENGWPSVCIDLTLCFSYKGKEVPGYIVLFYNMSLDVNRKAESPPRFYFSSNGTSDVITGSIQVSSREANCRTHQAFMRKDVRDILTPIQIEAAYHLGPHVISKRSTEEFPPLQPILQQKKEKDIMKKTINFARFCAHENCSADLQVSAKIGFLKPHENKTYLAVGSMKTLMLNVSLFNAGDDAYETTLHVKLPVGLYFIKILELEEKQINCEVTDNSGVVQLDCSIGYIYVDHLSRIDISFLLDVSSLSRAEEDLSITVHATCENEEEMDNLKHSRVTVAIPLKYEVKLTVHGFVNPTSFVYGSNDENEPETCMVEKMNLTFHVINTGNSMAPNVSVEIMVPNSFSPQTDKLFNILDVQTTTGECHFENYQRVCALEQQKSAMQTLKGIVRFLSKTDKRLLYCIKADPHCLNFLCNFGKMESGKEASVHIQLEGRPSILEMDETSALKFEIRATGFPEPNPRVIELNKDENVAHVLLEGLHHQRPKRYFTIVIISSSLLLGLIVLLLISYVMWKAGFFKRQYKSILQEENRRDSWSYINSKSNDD
MEP2 TOR yeast: modulators of TOR pathway MEP2-GFP in S. cerevisiae; 330,000 compounds, 0.51% hits; S. cerevisiae MEP2-GFP strain, flow cytometry GFP, 3 h; 100% = DMSO control level; GFP response vs DMSO, % at 10 µM; AID 2016;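 active means GFP response versus DMSO above a set limit, roughly screen mean plus 3 SD, cut at about 180% in these data; inconclusive means fewer than 70 cells counted for a yeast strain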;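 further: median GFP fluorescence of the barcode-gated MEP2-GFP cells per well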
AGP1-GFP MLPCN: alters AGP1-GFP fluorescence in TOR pathway yeast screen | AID 2066 | 320,000 compounds, 0.02% hits | GFP response vs DMSO, % at 10 µM | S. cerevisiae AGP1-GFP multiplex flow cytometry, 3 h; GFP as percent of DMSO wells;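 active means GFP response relative to DMSO above a set limit, near screen average plus 3 SD, cut at about 150% in these data; inconclusive means fewer than 70 cells counted for the yeast strain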;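 further: median GFP channel fluorescence of the gated AGP1 strain per well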
The depositor's hits bear a star; ? = inconclusive; · = no result given; [ ] = remark or other dose. Most compounds without a hit are left out; they make up all but 1.1% or so of the library.

SMILES	CIT2 TOR yeast	LAP4-GFP MLPCN	RPL19A-GFP yeast	VLA-4 inh	MEP2 TOR yeast	AGP1-GFP MLPCN
O=C(NCCc1ccc(F)cc1)C(=O)Nc1cc2c3c(c1)CC(=O)N3CCC2	?	66	46*[may fluoresce violet]	-8	118	?
CCN(CC)CCn1c(N)nc2ccccc21	?	71	89	-4	317*[may fluoresce violet]	27
CC(=O)c1cc(C(=O)Nc2ccc(C(=O)O)cc2)oc1C	?	111	50*[may fluoresce violet]	-10	545*[may fluoresce violet]	·
Cc1nn(-c2ccccc2)c(C)c1NC(=O)COC(=O)Cc1ccccc1F	109	119	103	3	108	117
Cc1cccn2c(=O)c3cc(C(=O)NCC4CCCO4)c(=N)n(Cc4cccnc4)c3nc12 (stereo not drawn)	?	?	12*[may fluoresce violet]	14	?	?
C=CCn1c(=N)c(C#N)cc2c(=O)n3ccccc3nc21	110	73	67	5	240*	?
COc1cc2cc(CCO)oc(=O)c2cc1OC	94	91	98	7	95	96
COc1ccc(NC(=O)CCC(=O)NCCO)cc1	?	102	59	16	291*[may fluoresce violet]	22
Cc1cc(=O)[nH]c2nnc(-c3ccc(Cl)cc3)n12	105	107	98	2	99	104
CCCc1nnc(NC(=O)c2ccc([N+](=O)[O-])cc2)s1	?	77	56	-22	214*[may fluoresce violet]	?
COC(=O)c1ccccc1C(=O)N1CCOCCOCCOCC1	89	94	91	14	97	90
O=C(/C=C/c1ccco1)N1CCc2ccccc21	90	110	103	-15	98	87
CCOc1ccc(Nc2ccc(C(=O)O)cc2[N+](=O)[O-])cc1	70	161*	98	-20	115	90
COc1cc2c(cc1OC)C(C(=O)Nc1ccccn1)C(c1cccnc1)N(C)C2=O (stereo not drawn)	103	93	99	-5	102	104
Cc1ccc(C(=O)COC(=O)CNC(=O)c2ccccc2)s1	99	105	100	-2	102	99
CCC(=O)c1cn(CC(=O)Nc2ccccc2)c2ccccc12	100	96	105	13	105	101
Cc1nn(Cc2ccccc2Cl)c(C)c1C(=O)NCc1ccco1	140	150*	95	4	201*	113
O=C(CNC(=O)c1ccco1)NNC(=O)c1n[nH]c(=O)c2ccccc12	104	98	99	0	101	105
CCOc1ccc(S(=O)(=O)N2CN(c3cccc(C(C)=O)c3)c3nc4ccccc4nc32)cc1	99	93	103	-1	98	98
Cc1c(O)ccc(C(=O)CN2CCN(c3ccc(F)cc3)CC2)c1O	78	76	38*	12	168	?
COc1ccc(-c2cc(C(=O)Nc3cccnc3Cl)no2)cc1OC	?	65	24*[may fluoresce violet]	-9	?	?
O=S(=O)(/N=C(/Nc1ccc(F)cc1F)c1ccc(Cl)cc1)c1ccccc1	126	139	83	5	175*	·
CN(CC(=O)Nc1ccc(Cl)c(C(F)(F)F)c1)C(=O)/C=C/c1cccs1	90	100	106	2	108	104
COc1ccccc1CN(C)C(=O)CSCC(=O)Nc1ccccc1F	94	92	94	-6	97	95
Cc1oc2c(c1C(=O)Nc1cccc3ccccc13)CCCC2	94	99	96	6	95	93
SMILES	CIT2 TOR yeast	LAP4-GFP MLPCN	RPL19A-GFP yeast	VLA-4 inh	MEP2 TOR yeast	AGP1-GFP MLPCN
O=C(NCCCN1CCN(c2cccc(Cl)c2)CC1)c1cccc(N2CCCC2=O)c1	?	91	56	3	215*[may fluoresce violet]	·
Cc1ccccc1-n1nc2c(c1NC(=O)COc1ccc(Cl)cc1)CS(=O)C2 (stereo not drawn)	92	97	100	7	106	98
Cc1ccc(C(C)c2c(C)c([N+](=O)[O-])cc(C)c2[N+](=O)[O-])cn1 (stereo not drawn)	98	94	105	-4	108	97
Cn1c(=N)n(CC(O)c2ccco2)c2ccccc21 (stereo not drawn)	94	88	88	0	89	87
Cc1ccc(-c2nnn(CC(=O)N(CC(=O)NC3CCCC3)c3ccc(F)cc3)n2)o1	90	87	66	7	179*	16
C=CCn1c(COc2ccccc2)nc2ccccc21	101	111	99	9	100	100
COc1cccc(N2CCN(C(=O)C3CCCN(c4ncnc5c4nc4n5CCCCC4)C3)CC2)c1 (stereo not drawn)	102	113	98	1	98	103
COc1ccc(CC(=O)Nc2ccc(OC(C)=O)cc2C(=O)O)cc1	108	92	100	11	109	99
Cc1cc(C)cc(C(=O)Nc2ccncc2)c1	103	94	108	14	106	101
CSC(SC)=C(C#N)C(=O)c1ccccc1	70	152*	93	14	86	95
CCOc1ccccc1CNC(=O)Cn1c(=O)oc2ccccc21	100	94	103	26	93	105
COc1cccc(C(=O)Nc2ccc(NC(C)=O)cc2)c1	93	92	91	2	97	89
O=C(NCCc1ccc(Cl)cc1)C(=O)Nc1cc2c3c(c1)CC(=O)N3CCC2	95	102	88	-4	87	99
Cc1ccc(C(C[N+](=O)[O-])n2nc(C)cc2C)cc1 (stereo not drawn)	83	206*	83	12	102	96
COC(=O)c1ccccc1NC(=O)c1ccc(-c2cccc(Cl)c2)o1	?	103	38*[may fluoresce violet]	-4	324*[may fluoresce violet]	·
N#CC(C#N)=Cc1c[nH]c(=O)c(C#N)c1Nc1ccccc1	?	104	61	19	266*[may fluoresce violet]	?
N#C/C(=C\c1c(Oc2ccc(Cl)cc2)nc2ccccn2c1=O)C(=O)NC1CCS(=O)(=O)C1 (stereo not drawn)	?	88	69	4	176*[may fluoresce violet]	15
CNC(=O)c1cc2c(=O)n3cc(C)ccc3nc2n(C(C)C)c1=N	?	84	31*[may fluoresce violet]	1	195*[may fluoresce violet]	?
COCCNC(=O)C(c1ccc(F)cc1)N(Cc1ccco1)C(=O)CCC(=O)Nc1ccccn1 (stereo not drawn)	92	89	102	14	103	99
COc1ccc(C(=O)c2no[n+]([O-])c2C(=O)c2ccc(OC)cc2)cc1	57	156*	86	16	86	89
COc1ccccc1C(=O)N/N=C(\C)CC(=O)Nc1ccccn1	?	86	70	4	342*[may fluoresce violet]	?
COc1cccc(C(=O)Nc2ccccc2C(=O)NCC2CCCO2)c1 (stereo not drawn)	101	100	102	-11	101	101
